# In PubChem BioAssay:
# The source made the active and inactive calls.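 The calls were made as follows: active = mean duplicate potentiation above the buffer control mean plus 5 SD of buffer wells; inactive = the rest.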
# Molecular target: Potassium voltage-gated channel subfamily KQT member 2 (Rattus norvegicus) (UniProt O88943)
# Experiment: KCNQ2 thallium flux enhancement – KCNQ2-CHO-K1 cells, selectivity assay for KCNQ1 potentiator project (AID 493009);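 also: assay conditions were tuned for KCNQ1 rather than KCNQ2 modulators; signal is max minus min fluorescence divided by baseline after thallium stimulus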
# Conditions: FluxOR thallium flux fluorescence, at 10 µM; hits give high values, scaled: buffer 0, activator control 100
# Sequence of Potassium voltage-gated channel subfamily KQT member 2 (Rattus norvegicus) (O88943 whole entry, looked up): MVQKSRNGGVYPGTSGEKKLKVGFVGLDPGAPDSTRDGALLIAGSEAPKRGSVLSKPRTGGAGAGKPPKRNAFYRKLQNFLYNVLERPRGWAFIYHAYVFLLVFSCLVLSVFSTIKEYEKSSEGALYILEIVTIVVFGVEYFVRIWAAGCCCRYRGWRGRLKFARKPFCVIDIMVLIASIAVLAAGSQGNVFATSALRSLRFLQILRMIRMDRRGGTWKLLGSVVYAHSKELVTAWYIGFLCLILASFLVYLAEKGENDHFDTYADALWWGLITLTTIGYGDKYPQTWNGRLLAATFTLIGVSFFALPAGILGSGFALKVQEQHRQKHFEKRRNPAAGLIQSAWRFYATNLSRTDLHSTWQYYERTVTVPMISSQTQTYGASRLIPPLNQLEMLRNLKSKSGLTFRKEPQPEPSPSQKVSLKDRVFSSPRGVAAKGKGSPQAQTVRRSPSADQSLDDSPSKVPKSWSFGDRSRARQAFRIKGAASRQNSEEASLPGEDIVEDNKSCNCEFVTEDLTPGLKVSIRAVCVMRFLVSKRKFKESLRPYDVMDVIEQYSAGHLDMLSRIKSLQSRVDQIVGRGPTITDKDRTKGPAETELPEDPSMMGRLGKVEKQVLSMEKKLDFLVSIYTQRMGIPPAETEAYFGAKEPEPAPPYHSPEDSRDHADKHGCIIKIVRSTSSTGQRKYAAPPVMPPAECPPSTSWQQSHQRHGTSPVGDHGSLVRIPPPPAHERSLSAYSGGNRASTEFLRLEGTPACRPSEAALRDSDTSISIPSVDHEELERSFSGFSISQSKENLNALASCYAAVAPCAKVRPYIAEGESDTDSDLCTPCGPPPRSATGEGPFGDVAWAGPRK
SMILES,outcome,potentiation
CCCCCCCCCCC[N+](C)(C)CC/C=C1/c2ccccc2Sc2ccc(Cl)cc21,inactive,–
CCCCCCCCCCCCC/C=C/[C@@H](O)[C@@H](N)CO,–,414% (active)
COc1ccc(/C(O)=C2/C(=O)C(=O)N(CCCN(C)C)C2c2ccc(Cl)cc2)cc1OC (stereo not given),inactive,–
CN(C(=O)c1cc(COc2c(F)cccc2F)on1)C1CCOC1 (stereo not given),inactive,–
CCN(CC)CC(=O)Nc1ccc2c(c1)Nc1ccccc1CC2,–,217% (active)
C=CCC(=O)N1CCC(n2nccc2NC(=O)CCOc2ccccc2)CC1,inactive,–
O=[N+]([O-])c1ccc(/C([O-])=C(/C(=S)NCc2ccco2)[n+]2ccccc2)cc1,inactive,–
Cc1ccc(C(=O)NCCC(=O)NCc2cc(=O)n(C)c(=O)n2C)cc1,inactive,–
CCC(=O)NNc1nc2c(Cl)cccc2s1,inactive,–
CC1(C)CC[C@]2(C(=O)O)CC[C@]3(C)C(=CCC4[C@@]5(C)CC[C@H](O)C(C)(C)C5[C@H](O)C[C@]43C)[C@@H]2C1 (stereo not given in full),–,182% (active)
COc1ccccc1/C=C1\N=C(C(C)(C)C)OC1=O,inactive,–
CCCCc1nc2sc3c(SCCN(C)C)ncnc3c2c2c1CCC2,–,183% (active)
CCC1(c2ccc(Cl)cc2)NC(=S)N(c2ccc(C)cc2)N1 (stereo not given),–,604% (active)
Cc1ccccc1-n1cnnc1SCC(=O)N1CCN(c2ccccc2)CC1,–,206% (active)
CCOc1ccc(-c2noc(CCC(=O)NC3CCCC3)n2)cc1OC,inactive,–
COc1cc(Br)cc(/C=N/c2ncn[nH]2)c1O,inactive,–
O=C(CSc1nc(=O)n2ccccc2n1)NCc1ccccc1,inactive,–
COc1cc(C2C(C#N)=C(N)Oc3cc(O)ccc32)cc2c1OCO2 (stereo not given),inactive,–
CCOc1ccc(C(C#N)N2CCOCC2)cc1OC (stereo not given),inactive,–
CS(=O)(=O)c1ccc(C(=O)OCc2nnc(-c3ccc(Cl)cc3)o2)cc1[N+](=O)[O-],–,144% (active)

SMILES,outcome,potentiation
CCOC(=O)c1sc2ncnc(NCC(c3cccs3)N(C)C)c2c1C (stereo not given),–,263% (active)
CCCN1CCC(NC(=S)Nc2cccc(Cl)c2Cl)CC1,inactive,–
Cc1nn(-c2ccccc2)nc1C(=O)NNC(=O)c1cccc2ccccc12,–,182% (active)
Cc1cc(Cl)n2nc(C)c(-c3ccc(Cl)cc3)c2n1,–,340% (active)
O=C(CSc1cccc[n+]1[O-])c1cc(Cl)ccc1Cl,inactive,–
Cc1ccc(C(=O)CC(=O)COc2ccc(Cl)cc2C)cc1,–,209% (active)
COc1cccc2sc(N(CCCN(C)C)C(=O)CCS(=O)(=O)c3ccccc3)nc12,inactive,–
CC(CCc1ccccc1)NC(=S)NC(=O)c1ccco1 (stereo not given),–,251% (active)
N#C/C(=C/c1cn(-c2ccccc2)nc1-c1cccc(S(=O)(=O)N2CCOCC2)c1)C(=O)NCc1ccco1,inactive,–
COc1ccc(-n2c(=S)[nH]c3c(oc4ccccc43)c2=O)cc1,inactive,–
COC(=O)[C@@H]1CCCN1C(=O)CCc1nnc(CCC2CCCCC2)o1,inactive,–
CC1=NN(C(N)=S)C(=O)C1N=Nc1cccc(Cl)c1C (stereo not given),–,1230% (active)
OC1(c2ccc(Br)cc2)CCNCC1,inactive,–
CC1CCCC(NC(=S)NC(=O)c2cncc(Br)c2)C1C (stereo not given),inactive,–
CCc1ccc(/C=C/C(=O)C2C(=O)c3ccccc3C2=O)cc1,–,297% (active)
C/C(=N\Nc1nc2ccccc2[nH]1)c1ccc(Cl)s1,–,156% (active)
O=c1c(O)c(-c2cccs2)oc2ccccc12,–,289% (active)
CCN(C(=O)COC(=O)C(Cc1ccccc1)N1C(=O)c2ccccc2C1=O)C1CCS(=O)(=O)C1 (stereo not given),inactive,–
CS(=O)(=O)N1CCN(c2ccccc2NC(=O)CSc2nnc(-c3ccco3)o2)CC1,inactive,–
Cc1sc2nc(CN3CCOCC3)[nH]c(=S)c2c1C,–,292% (active)
